IDH1 R132H inh: human IDH1 R132H inhibition; hit rate 0.093% among 390,000; Potency, µM (top dose mostly 76.6 µM), for the others: top-dose activity change, negative = inhibition, most hits filed as inhibitors; IDH1-R132H enzyme, NADPH consumption, diaphorase/resazurin fluorescence; further: on the % scale 0 is the no-effect control and ±100 the full control effect; nearly all actives have a fitted effect of over 65% in size
Target sequence (O75874 whole entry R132H, stated change not applied): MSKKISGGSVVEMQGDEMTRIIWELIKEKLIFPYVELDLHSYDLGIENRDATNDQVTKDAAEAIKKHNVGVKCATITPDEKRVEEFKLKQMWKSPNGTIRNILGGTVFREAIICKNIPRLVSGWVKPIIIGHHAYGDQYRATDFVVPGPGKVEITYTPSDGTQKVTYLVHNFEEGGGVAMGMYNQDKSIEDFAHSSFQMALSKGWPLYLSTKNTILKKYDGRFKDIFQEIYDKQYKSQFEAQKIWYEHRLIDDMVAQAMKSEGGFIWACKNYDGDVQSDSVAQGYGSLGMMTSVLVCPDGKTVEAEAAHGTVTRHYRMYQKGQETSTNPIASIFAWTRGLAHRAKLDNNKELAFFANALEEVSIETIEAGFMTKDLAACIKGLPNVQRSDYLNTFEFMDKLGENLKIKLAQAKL
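IDH1-R132H (0.5 ug/mL dispensed) in pH 7.5 Tris buffer was preincubated 30 min with compound, then given a substrate mix of 0.016 mM NADPH and 2 mM alpha-KG for 80 min at room temperature; remaining NADPH was read by diaphorase/resazurin fluorescence.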
A-T KAP1 phos: potential ataxia-telangiectasia treatment | F2112 A-T fibroblasts, KAP-1 phosphorylation AlphaLISA; neocarzinostatin DNA damage 30 min before lysis | hit rate 0.19% among 320,000 | Potency, µM (series often up to 57.5 µM), without a hit: top-dose activation, hits mostly activators; further: % of control where 0% means no effect; nearly all actives have a fitted effect of over 45% in size
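ATM-like activity read as KAP-1 phosphorylation via AlphaLISA donor/acceptor antibody pairs after lysis and 6 hr at 25C. Cells were ATM-null patient fibroblasts (F2112, hTERT), dosed 60 min, then exposed to the DSB inducer NCS for 30 min.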
HTT cytoprotect: cytoprotection in Huntington HTT-Q103 PC12 cell model; PC12 HTT-Q103 induced, cytoprotection, ATP luminescence, 40 h; Potency, µM (titrated, usually from 56.4 µM), for the others: cytoprotection (ATP increase), hits mostly activators; hit rate 0.14% among 230,000; AID 1471; further: % of control where 0% means no effect; nearly all actives have a fitted effect of over 45% in size
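Compounds added alongside 100 nM tebufenozide, which induces toxic Q103 huntingtin exon 1-GFP in stable PC12 cells; surviving cells quantified by luminescent ATP measurement. Medium: phenol red-free DMEM, 5% equine and 5% calf serum.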
NPSR antagonist: blocks cAMP signaling of the human neuropeptide S receptor | hit rate 1% among 220,000 | Potency, µM (series often up to 38.3 µM), without a hit: at the highest dose activity change, negative = inhibition, most hits filed as inhibitors | CHO-NPSR cells, cAMP TR-FRET, antagonist mode | AID 1461; further: on the % scale 0 is the no-effect control and ±100 the full control effect; nearly all actives have a fitted effect of over 50% in size
HttQ103 aggreg: reduces HttQ103-GFP aggregates in PC12 cells. PC12 HttQ103-GFP aggregates, Acumen cytometry, 40 h. Potency, µM (doses to about 46.1 µM), without a hit: top-dose activity change, negative = inhibition, most hits filed as inhibitors. hit rate 1.1% among 220,000. AID 1688; further: on the % scale 0 is the no-effect control and ±100 the full control effect; nearly all actives have a fitted effect of over 60% in size
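Compounds (qHTS titration) were added to PC12 cells expressing an ecdysone-driven HTT exon 1 Q103–GFP fusion after induction with 100 nM tebufenozide. Aggregate formation was measured as GFP objects in cell lysates.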
The depositor's hits bear a star; ? = inconclusive; / = no result given; [ ] = dose if it differs, or a comment. Compounds with a hit are over-represented: about 1.1% of the library has one in this group of screens. The call rests on the fitted dose curve; in most records, active means well fitted curve in the direction sought with a large enough effect; inconclusive means small, poorly fitted or top-dose-only effect, or another doubt; inactive means no such curve, though single readings can be large; an effect the other way counts as inactive or inconclusive. Potency means the concentration at half of the fitted maximal effect.

SMILES	IDH1 R132H inh	A-T KAP1 phos	HTT cytoprotect	NPSR antagonist	HttQ103 aggreg
c1ccc(CNc2ncnc3ccccc23)cc1	6%	-10%	4%[10 µM]	3%[46.1 µM]	4.5µM*
O=C(O)CCN1C(=O)c2ccccc2C1=O	0%	0%	17%[10 µM]	0%[46.1 µM]	-11%
Cc1ccc(C)c(NC(=S)NNC(=O)c2csc3c2CCC(C)C3)c1 (configuration not stated)	9%	3%	1%	-8%[46.1 µM]	-3%
Cc1cccc(CNC(=O)CN2C(=O)CCn3nc(-c4cn(C)c5ccccc45)cc32)c1	0%	/	/	/	/
Cc1cc(C(=O)N/N=C/c2cc(Br)ccc2OC(=O)c2ccccc2)n[nH]1	1%	12%	-36%[10 µM]	-10%[46.1 µM]	2µM*
COc1cc(/C=C2/CCC/C(=C\c3cc(O)c(OC)c(Cl)c3)C2=O)cc(Cl)c1O	-15%	-10%	-96%	7.9µM*	?
COc1cccc(/C=N/NC(=O)CNC(=O)c2ccc3c(c2)OCCO3)c1O	-1%	2%	0%[10 µM]	10%	35µM*
COc1ccc(C)cc1NC(=O)N1CCC(CN2CCOCC2)CC1	30%	/	/	/	/
CCOc1cc(C2c3c(-c4ccccc4)n[nH]c3C(=O)N2c2ccc(C(=O)O)cc2)ccc1O (configuration not stated)	-7%	0%	-17%	-6%	20%
CC1(c2ccccc2)CC(C)(C)N2C(=O)/C(=C3\SC(=S)NC3=O)c3cccc1c32 (configuration not stated)	2%	6%	4%[10 µM]	5µM*	-3%
Cc1cc(=O)[nH]c(SCC(=O)Nc2cccc(C(F)(F)F)c2)n1	7%	8%	-4%	1%[46.1 µM]	-25%
COc1cccc(NC(=O)c2ccc(-c3nc(COc4ccccc4)c(C)o3)cc2)c1	12%	/	/	/	/
[O-][N+]1(CC[N+]2([O-])CCCCC2)CCCCC1	/	/	-2%[10 µM]	/	/
CCc1cccc(CC)c1NC(=O)c1c(C)oc2ccc(O)c(CN3CCN(C)CC3)c12	-2%	/	/	/	/
CCCCC1=CC2=C(c3ccco3)C(=O)C(C)(OC(=O)c3cccs3)C(=O)C2=CO1 (configuration not stated)	/	/	-16%	/	/
COc1ccc(N2C(=O)CC(Sc3nc4ccccc4s3)C2=O)cc1 (configuration not stated)	7%	4%	-137%	-6%	32µM*
O=S(=O)(Nc1ccc2c(c1)OCCO2)c1ccc(Br)s1	5%	4%	-14%	-10%[46.1 µM]	13µM*
C[N+](C)(C)CC(=O)N/N=C\c1ccncc1	/	/	3%[10 µM]	/	/
Cc1ccc(C(C(=O)NCC2CCCO2)N(Cc2ccccc2)C(=O)c2ccc(-c3ccccc3)[nH]2)o1 (configuration not stated)	1%	-8%	/	-45%	0.13µM*
O=C(O)C1=C(C2CCCCC2)C(=O)c2ccccc21	3%	/	/	/	/
COc1ccc(-c2nc(-c3ccccc3)c(-c3cc([N+](=O)[O-])ccc3C)[nH]2)cc1OC	-2%	-1%	-36%	7.9µM*	-22%
Cn1c(=O)n(C)c2cc([N+](=O)[O-])c(N3CCN(S(=O)(=O)c4ccc(C(C)(C)C)cc4)CC3)cc21	-2%	0%	16%[10 µM]	17%[46.1 µM]	13µM*
O=S(=O)(CCc1ccccc1)c1nnnn1-c1ccc(F)cc1Br	/	/	26%	/	/
CCNc1nc(Sc2ccc(C)cc2)cc(C(F)(F)F)n1	7%	32µM*	-25%	-29%[46.1 µM]	-7%
COc1ccc(NS(=O)(=O)c2cccs2)cn1	4%	1%	/	7%	2%
SMILES	IDH1 R132H inh	A-T KAP1 phos	HTT cytoprotect	NPSR antagonist	HttQ103 aggreg
CC(C)=C[C@H]1[C@@H](COC(=O)c2cc3c(cc2Cl)OCO3)C1(C)C	/	/	8%[10 µM]	/	/
N=c1c2c(n(Cc3cccc(Cl)c3)c3c1CCC3)CCCC2	9%	5%	-43%[10 µM]	-13%	10µM*
O=c1oc2ccccc2cc1-c1nc2c(s1)CCc1ccccc1-2	13%	26%	-22%[10 µM]	-15%	13%
COc1ccc(-c2sc3ccccc3c2C#CC2(O)CCCCC2)cc1	9%	32µM*	/	/	/
CCCCOc1ccccc1NC(=O)c1scc2c1OCCO2	11%	15%	-49%	-58%	13µM*
Cc1ccc(NC(=S)NCCc2c[nH]c3ccccc23)cc1	10%	0%	-5%	-15%[46.1 µM]	0%
O=[N+]([O-])c1cccc(/C=N\Nc2ccc3ccccc3n2)c1O	/	/	-11%[10 µM]	/	/
